The panel holds about 83,000 compounds, 20% with a hit somewhere; the sample as a whole holds those more often.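 Assay: single dose, 48 h. Readout: percent growth (0 = no net growth; negative = cell death). Active: <10.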 Values without a mark were called inactive. The source made the active and inactive calls.

Drawing on PubChem BioAssay (NCI), this text covers growth for 10 molecules.

Test systems include OVCAR-8 ovarian; OVCAR-5 ovarian; OVCAR-4 ovarian; SK-OV-3 ovarian; IGROV1 ovarian; OVCAR-3 ovarian; HS 578T breast; NCI/ADR-RES ovarian; T-47D breast; BT-549 breast; MDA-MB-435 melanoma; SW-620 colon; MCF7 breast; HCT-116 colon; HCC-2998 colon; KM12 colon; RPMI-8226 leukemia.
What all share (assay): NCI-60 one-dose screen, 48 h (100 = growth as untreated, 0 = no growth, -100 = all killed)
Common to all, as to details: 10 µM unless noted

Turning to `COc1cccc(/C=C2\COc3ccc(O)c(O)c3C2=O)c1OC`, the growth was 18.3% in the assay with OVCAR-8 ovarian; 2.35% (active) in the assay with OVCAR-5 ovarian; 35.3% with OVCAR-4 ovarian; 54.8% in the assay with SK-OV-3 ovarian; -39.9% (active) in the assay with IGROV1 ovarian; -18.1% (active) in the assay with OVCAR-3 ovarian. For the same molecule, the growth in the assay with HS 578T breast is 17.3%; in the assay with NCI/ADR-RES ovarian, 16.9%; in the assay with T-47D breast, 4.89% (active); in the assay with BT-549 breast it was 35.3%; in the assay with MDA-MB-435 melanoma it was 9.09% (active); with SW-620 colon it was 4.8% (active). The growth with MCF7 breast was 16.7%; with HCT-116 colon it was -48.4% (active); with HCC-2998 colon it was 78.6%; with KM12 colon, 12.9%.
As to `CC1=C(C(=O)Nc2ccccc2)C(c2ccc3c(c2)OCCO3)NC(=O)N1` (configuration not stated), the growth with OVCAR-8 ovarian was 102%; in the assay on OVCAR-5 ovarian it was 102%; in the assay with OVCAR-4 ovarian, 106%; in the assay with SK-OV-3 ovarian it was 101%; in the assay with IGROV1 ovarian, 104%; in the assay on OVCAR-3 ovarian, 106%. In addition, the growth in the assay on HS 578T breast is 101%; in the assay on NCI/ADR-RES ovarian, 101%; in the assay with T-47D breast, 101%; with BT-549 breast it was 95.9%; in the assay on MDA-MB-435 melanoma, 102%; in the assay on SW-620 colon, 105%. Further, the growth in the assay with MCF7 breast was 94.7%; with HCT-116 colon, 97.6%; with HCC-2998 colon, 103%; in the assay with KM12 colon, 100%.
Regarding `Nc1ccc(C2=Nc3cccc4cccc(c34)S2)cc1`, the growth with RPMI-8226 leukemia is 81.8%; in the assay with OVCAR-5 ovarian, 73.2%; in the assay with OVCAR-4 ovarian, 85.3%; with SK-OV-3 ovarian, 103%; in the assay with OVCAR-3 ovarian, 87.9%; in the assay with HS 578T breast, 92.2%. For the same molecule, the growth with T-47D breast is 8.57% (active); in the assay with BT-549 breast it was 83.4%; in the assay on MDA-MB-435 melanoma, 98.3%; in the assay on SW-620 colon, 97.2%; with MCF7 breast it was 45.2%; with HCT-116 colon, 81.7%. In addition, the figures for the growth with HCC-2998 colon and in the assay on KM12 colon were 61.4% and 76.5%, respectively.
In the case of `CCC1=C(c2ccc(OC)cc2)C(C)(C)Oc2c1ccc(O)c2CN1CCCC1`, the growth was 0.544% (active) in the assay on RPMI-8226 leukemia; 68.3% in the assay with OVCAR-5 ovarian; 60% in the assay with OVCAR-4 ovarian; 73.9% with SK-OV-3 ovarian; 51.4% in the assay with IGROV1 ovarian; 54.7% in the assay on OVCAR-3 ovarian. Besides, the growth with HS 578T breast was 59.3%; in the assay with T-47D breast it was -41.2% (active); in the assay with BT-549 breast, 40.9%; with MDA-MB-435 melanoma, 2.88% (active); in the assay with SW-620 colon, 3.45% (active); in the assay on MCF7 breast it was -73.1% (active). Further, the growth was -21.4% (active) with HCT-116 colon, -89.7% (active) with HCC-2998 colon and -9.53% (active) in the assay with KM12 colon.
In the case of `Oc1ccc(-c2nn(-c3ccccc3)cc2-c2nc3ccccc3s2)cc1`, the growth is 93.5% in the assay with OVCAR-8 ovarian; 108% with OVCAR-5 ovarian; 86.2% in the assay on OVCAR-4 ovarian; 99% in the assay on SK-OV-3 ovarian; 80.9% in the assay with IGROV1 ovarian; 85.3% with OVCAR-3 ovarian. Further, the growth with HS 578T breast is 92.4%; with NCI/ADR-RES ovarian, 81.1%; in the assay on T-47D breast it was 53%; in the assay on BT-549 breast it was 103%; in the assay with MDA-MB-435 melanoma, 102%; in the assay on SW-620 colon, 99.6%. The growth in the assay with MCF7 breast is 50.4%; with HCT-116 colon, 88.8%; in the assay on HCC-2998 colon, 102%; in the assay on KM12 colon, 82.8%.
Consider `CC(C)COCC(CN(Cc1ccccc1)c1ccccc1)N1CCCC1` (configuration not stated), for which the growth with RPMI-8226 leukemia is 46.4%; in the assay with OVCAR-4 ovarian it was 49.9%; with SK-OV-3 ovarian, 74.9%; with OVCAR-3 ovarian, 72.4%; in the assay with HS 578T breast it was 81.6%; in the assay on NCI/ADR-RES ovarian, 65.2%. The growth is 66.1% in the assay on T-47D breast; 62.2% in the assay with BT-549 breast; 72.4% with MDA-MB-435 melanoma; 70.1% in the assay with SW-620 colon; 45.8% in the assay with MCF7 breast; 36.7% in the assay with HCT-116 colon. Moreover, the figures for the growth in the assay on HCC-2998 colon and with KM12 colon were 44.8% and 56.2%, respectively.
Take `O=C(Oc1ccc[nH]c1=O)c1cccc(Cl)c1`: the growth in the assay with RPMI-8226 leukemia is 108%; in the assay with OVCAR-5 ovarian, 97.5%; in the assay on OVCAR-4 ovarian, 54.6%; with SK-OV-3 ovarian, 103%; in the assay with OVCAR-3 ovarian, 102%; in the assay on HS 578T breast it was 154%. Also, the growth is 99.2% with T-47D breast; 88.4% with BT-549 breast; 108% in the assay on MDA-MB-435 melanoma; 115% in the assay on SW-620 colon; 93.9% in the assay with MCF7 breast; 88.5% with HCT-116 colon. In addition, the growth with HCC-2998 colon is 106%; in the assay with KM12 colon, 104%.
As for `O=C1CCCN1C1CCN(Cc2cc3ccccc3[nH]c2=O)c2ccccc21` (configuration not stated), the growth is 3.19% (active) in the assay with RPMI-8226 leukemia; 91.3% with OVCAR-5 ovarian; 82.6% in the assay with OVCAR-4 ovarian; 93.8% with SK-OV-3 ovarian; 98.8% in the assay with OVCAR-3 ovarian; 98% in the assay on HS 578T breast. The growth in the assay with NCI/ADR-RES ovarian was 97.4%; in the assay on T-47D breast, 60.1%; in the assay on BT-549 breast, 98.2%; in the assay with MDA-MB-435 melanoma, 93.5%; with SW-620 colon, 96.3%; in the assay with MCF7 breast, 92.8%. The growth was 82.6% in the assay with HCT-116 colon, 96.4% in the assay on HCC-2998 colon and 98.1% with KM12 colon.
Consider `CC(c1ccccn1)C(C)(O)C(C)c1ccccn1` (configuration not stated), for which the growth in the assay with OVCAR-8 ovarian is 101%; in the assay on OVCAR-5 ovarian, 98%; in the assay on OVCAR-4 ovarian, 112%; in the assay with SK-OV-3 ovarian it was 114%; in the assay with IGROV1 ovarian, 112%; with OVCAR-3 ovarian it was 106%. Besides, the growth in the assay on HS 578T breast is 104%; with NCI/ADR-RES ovarian it was 107%; with T-47D breast, 118%; in the assay with BT-549 breast, 108%; in the assay with MDA-MB-435 melanoma, 104%; in the assay on SW-620 colon, 112%. For the same molecule, the growth in the assay on MCF7 breast was 103%; with HCT-116 colon it was 108%; in the assay with HCC-2998 colon, 104%; in the assay on KM12 colon it was 105%.
Take `COc1cc(/C=C2\COc3ccc(O)c(O)c3C2=O)cc(OC)c1`: the growth in the assay on OVCAR-8 ovarian was 14.6%; with OVCAR-5 ovarian, -29.2% (active); with OVCAR-4 ovarian, 31.1%; in the assay on SK-OV-3 ovarian it was 38.2%; in the assay on IGROV1 ovarian, -61.3% (active); with OVCAR-3 ovarian it was -32.3% (active). In addition, the growth with HS 578T breast was 21.8%; with NCI/ADR-RES ovarian, 0.0937% (active); in the assay on T-47D breast it was -12.1% (active); in the assay with BT-549 breast it was 3.92% (active); in the assay with MDA-MB-435 melanoma, 0.577% (active); with SW-620 colon it was -19.3% (active). Also, the growth in the assay with MCF7 breast was 16.7%; in the assay with HCT-116 colon it was -56% (active); in the assay with HCC-2998 colon, 25.1%; with KM12 colon, -11.1% (active).
